# According to PubChem BioAssay (NCI):
# This is part of a sample that, as a whole, favours compounds with a hit. Of some 83,000 tested, about 20% had one in any assay.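 The endpoint reported here, percent growth, reads 100 for growth as untreated, 0 for no net growth and -100 for all cells dead.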 Activity calls are given as the source filed them. The calls were made as follows: active = growth percent below 10; inactive = the rest.
# Tested on: MOLT-4 leukemia
# Experiment: NCI-60 one-dose screen, 48 h (100 = growth as untreated, 0 = no growth, -100 = all killed)
# Details: 10 µM unless noted
row,Compound,growth
1,CCc1cc2c(cc1Cl)nc1c(=O)[nH]c(=O)nc-1n2CCOCC(C)(C)C,69.2% (inactive)
2,Cc1cc(=O)[nH]c(O)c1C#N,100% (inactive)
3,CC1(C)CC[C@]23CC[C@]4(C)[C@H](CC[C@@H]5[C@@]6(C)CC[C@H](NCO)C(C)(C)[C@@H]6CC[C@]54C)[C@H]2[C@H]1OC3,15% (inactive)
4,CC(C)[C@H]1c2[nH]c3ccccc3c2C[C@H]2C(=O)N(CCCCCCC(=O)NO)CC(=O)N12,34.6% (inactive)
5,Cn1cc(-c2nc(N)nnc2-c2c[nH]c3ccc(Br)cc23)c2cc(F)ccc21,69.4% (inactive)
6,CCCCCCCCCCCC(=O)NC(C)(C)C(=O)N1CCCC1C(=O)NC(C)(C)C(=O)NC(C)(C)C(=O)N1CCCC1C(=O)NC(C)(C)C(=O)NC(C)(C)C(=O)N1CCCC1C(=O)NC(C)C(=O)NCCC(=O)NC(C)C(=O)NC(C)(C)C(=O)NC(C)(C)C(=O)NC(C)(C)C(=O)NCCC(=O)NC(C)(C)C(=O)NC(C)(C)C(=O)NC(C)(C)C(=O)NC(C)C(=O)NCCC(=O)O (stereo not given),-67.9% (active)
7,CN1CCN(c2ccc(Nc3nc(NCCNC(=O)c4ccccc4)c4sccc4n3)cc2)CC1,13.9% (inactive)
8,Cc1[nH]c(C(=O)Nc2ccccc2OCc2cccc(C(=O)NCCN)c2)cc1Cl,68.6% (inactive)
9,CCCc1[nH]c(-c2cc(N)ccc2Cl)c2c1C(=O)CCCC2,88.6% (inactive)
10,O=C(Nc1ccc(N=Cc2c(O)[nH]c3ccccc23)cc1)Nc1ccc(S(=O)(=O)Nc2ncccn2)cc1,121% (inactive)
11,CC1=Cc2ccccc2OC12C=Cc1ccccc1O2 (stereo not given),99.9% (inactive)
12,NS(=O)(=O)c1ccc(CCn2c(-c3ccc(C(=O)O)cc3)nc(-c3ccccc3)c2-c2ccccc2)cc1,108% (inactive)
13,COc1ccc(/C=N\NC(=O)c2cnn(CC(O)c3ccccc3)c2N)cc1OCc1ccc(Cl)cc1 (stereo not given),62.4% (inactive)
14,CNc1sc(S(=O)(=O)NC)nc1S(=O)(=O)c1ccc(C)cc1,100% (inactive)
15,C=C(C)[C@@H]1CC[C@]2(C(=O)N3CCN(C)CC3)CC[C@]3(C)[C@H](CC[C@@H]4[C@@]5(C)CC[C@H](OP(=O)(OCC)OCC)C(C)(C)[C@@H]5CC[C@]43C)[C@@H]12,36.3% (inactive)
16,NS(=O)(=O)c1ccc(Nc2nc(Nc3ccccc3)nc(N3N=C(c4ccc(Cl)cc4)CC3c3ccc(Cl)cc3)n2)cc1 (stereo not given),17.3% (inactive)
17,COc1cc(C(C)=C(c2ccc(OCCN(C)C)cc2)c2ccc(OCCN(C)C)cc2)ccc1F,108% (inactive)
18,CN1CCN(c2ccc(Nc3nc(NCCCNS(=O)(=O)c4ccc(F)cc4)c4sccc4n3)cc2)CC1,21.6% (inactive)
19,CCOC(=O)c1c(NC(=O)c2ccc(C(F)(F)F)cc2)sc2c(CN3CCN(C)CC3)c(O)ccc12,-36.5% (active)
20,CC(O)c1cccc(/C(N)=N/C(N)=N/c2nc3ccccc3s2)c1 (stereo not given),83.9% (inactive)

row,Compound,growth
1,C#Cc1cc(C(=O)Nc2ccc(CNCCN3CCOCC3)c(C(F)(F)F)c2)ccc1C,81.6% (inactive)
2,COc1ccc(/C=N/NC(=O)CSc2nc(-c3cnccn3)cc(-c3cccs3)c2C#N)cc1,73.8% (inactive)
3,Cn1cc(-c2nnc(N)nc2-c2c[nH]c3ccc(Br)cc23)c2cc(Br)ccc21,107% (inactive)
4,COc1ccc2[nH]cc(-c3nc(N)nnc3-c3cn(C)c4ccc(Br)cc34)c2c1,10.7% (inactive)
5,C#CCN(C)CCCOc1ccc(NCc2ccc(C(=O)NO)cc2)cc1Cl,17.3% (inactive)
6,CCN(CC)c1ccc(/C=N/NC(=O)c2ccc(NS(C)(=O)=O)cc2)c(O)c1,9.84% (active)
7,O=C(CCCCCCN1CC(=O)N2[C@@H](c3ccc(Cl)s3)c3[nH]c4ccccc4c3C[C@H]2C1=O)NO,11.2% (inactive)
8,CC1(C)CC[C@]23CC[C@]4(C)[C@H](CC[C@@H]5[C@@]6(C)CC[C@H](N)C(C)(C)[C@@H]6CC[C@]54C)[C@H]2[C@H]1OC3,-13.3% (active)
9,Cc1ccc(S(=O)(=O)NCCCNc2nc(Nc3ccc(N4CCN(C)CC4)cc3)nc3ccsc23)cc1,9.91% (active)
10,N#Cc1nc(-c2ccccc2)oc1N1CCC(C2(C(F)(F)F)N=N2)CC1,101% (inactive)
11,O=C(CCCCCCN1CC(=O)N2[C@@H](c3cccs3)c3[nH]c4ccccc4c3C[C@H]2C1=O)NO,19.3% (inactive)
12,O=C(CCCCCCNC(=O)C(O)(O)C(F)(F)F)Nc1nc2ccccc2s1,15.6% (inactive)
13,CNC(=O)c1cc(Oc2ccc3c(c2)sc2nc(-c4ccc(N(C)C)cc4)cn23)ccn1,15.1% (inactive)
14,CC1=C(C)C(=O)C(Nc2cccc(C)c2)=C(Br)C1=O,-29.9% (active)
15,CC(=C(c1ccc(OCCCN(C)C)cc1)c1ccc(OCCCN(C)C)cc1)c1ccc(Cl)cc1,65.3% (inactive)
16,COc1cc(C(=O)c2cc(C(C)=O)c3cccc(C)n23)cc(OC)c1OC,38.6% (inactive)
17,C#Cc1nc(/C=C/CCCCCCC(=O)NO)cs1,-14% (active)
18,CCCCCc1ccc(S(=O)(=O)Nc2cc(-c3csc(N)n3)ccc2OC)cc1,78.6% (inactive)
19,CCCc1cc2cc(-n3nc(CC)c4c3CC(C)(C)CC4=O)cc(NC3CCC(O)CC3)c2c(=O)[nH]1 (stereo not given),15.3% (inactive)
20,Cc1ccc(-c2cc3nc(C(Cl)Cl)nc(-c4ccc(S(=O)(=O)N(C)C)cc4)n3n2)cc1,75.6% (inactive)
